# The full list was thinned out, with hits kept by preference.
# TbPYK inhibitor = inhibitors of Trypanosoma brucei pyruvate kinase. TbPYK enzyme, Kinase-Glo Plus ATP luminescence, 45 min. Potency, µM (series often up to 76.8 µM), without a hit: at the highest dose activity, negative = inhibition, most hits filed as inhibitors. 410,000 compounds, 0.12% hits; note: potency is the fitted concentration of half-maximal effect; % is set by controls: 0 for no effect and ±100 for the full control effect; nearly all actives have a fitted effect of over 50% in size
#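 Quantitative HTS: titrated library compounds versus trypanosomal pyruvate kinase in TEA buffer (pH 7.2) containing KCl, MgCl2, BSA and Tween-20. Reactions were initiated with ADP, 130 uM final. Kinase-Glo Plus luminescence was read after 45 min at RT.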
# Sm TGR block = blocks Schistosoma mansoni thioredoxin glutathione reductase | Q962Y6 | purified TGR, DTNB reduction, TNB absorbance 405 nm | Potency, µM (highest dose often 114 µM), for the others: top-dose activity change, negative = inhibition, most hits filed as inhibitors | 360,000 compounds, 3% hits | AID 485364; note: potency is the fitted concentration of half-maximal effect; % is set by controls: 0 for no effect and ±100 for the full control effect; nearly all actives have a fitted effect of over 60% in size
#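 TGR 20 nM + NADPH 100 uM (dispensed conc.), cpd preinc 15 min RT; start with NADPH (500 uM addition) then DTNB (15 mM addition). Kinetic TNB absorbance, 405 nm filter. Four-parameter Hill fit across titration.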
# Cycloheximide cs = counter-screen for Shiga toxin inhibitors: cycloheximide protein synthesis inhibition; cell reporter, cycloheximide protein synthesis inhibition counterscreen; max response, %; 300,000 compounds, 12% hits; in the data active = max response mostly above about 13%, no sharp cut-off; inactive = mostly below about 14%; note: read at 38.3 µM for the half of the compounds with a filed dose; 0% is about no effect
# LmPK inh = blocks Leishmania mexicana pyruvate kinase activity; Potency, µM (top dose mostly 57.5 µM), without a hit: top-dose activity change, negative = inhibition, actives largely listed as inhibitors; Q27686; AID 1721; 290,000 compounds, 0.37% hits; purified LmPK, Kinase-Glo ATP luminescence, 1 h; note: potency is the fitted concentration of half-maximal effect; % is set by controls: 0 for no effect and ±100 for the full control effect
#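 qHTS format; LmPK 0.1 nM; substrates PEP 0.5 mM and ADP 0.1 mM. One-hour room-temperature incubation, then coupled luciferase luminescence; 0.5 nM enzyme wells mark activation.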
# Shiga toxin inh = inhibitors of Shiga toxin in Vero cells. Vero cells, Shiga toxin protein synthesis inhibition reporter. inhibition, % at 38.7 µM. 290,000 compounds, 9.2% hits. AID 2315; in the data active = inhibition mostly above about 28%, no sharp cut-off; inactive = mostly below about 43%; note: 0% is about no effect
# FBPA Giardia inh = Giardia lamblia aldolase inhibition. purified Giardia FBPA. A8B2U2. 290,000 compounds, 0.71% hits. AID 2451. Potency, µM (top dose mostly 59.6 µM), for the others: top-dose activity, negative = inhibition, usual class: inhibitors; note: potency is the fitted concentration of half-maximal effect; % is set by controls: 0 for no effect and ±100 for the full control effect; nearly all actives have a fitted effect of over 55% in size
# Target sequence (A8B2U2 whole entry, looked up): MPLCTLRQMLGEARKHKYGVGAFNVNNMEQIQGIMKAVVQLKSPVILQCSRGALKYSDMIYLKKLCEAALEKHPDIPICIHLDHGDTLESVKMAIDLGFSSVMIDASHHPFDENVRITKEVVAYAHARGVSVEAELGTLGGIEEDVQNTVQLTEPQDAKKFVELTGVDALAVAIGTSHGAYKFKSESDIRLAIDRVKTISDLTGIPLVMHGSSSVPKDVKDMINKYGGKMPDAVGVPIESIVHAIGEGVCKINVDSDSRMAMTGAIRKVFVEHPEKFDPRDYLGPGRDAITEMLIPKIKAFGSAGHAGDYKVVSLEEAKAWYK
#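 40 nM FBPA preincubated 10 min at RT with compound (up to 57.5 uM final), then substrate plus GAPDH/TPI/NAD/arsenate coupling and diaphorase/resazurin added. Fluorescence read after 20 min at RT, 525/598 nm.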
# Starred values were filed as active, the others as inactive; i = inactive; u = inconclusive; x = no result given; [ ] = another dose, or the depositor's remark. Unless noted, calls come from the whole dose curve; as a rule, active = well fitted curve in the direction sought with a large enough effect; inconclusive = small, poorly fitted or top-dose-only effect, or another doubt; inactive = no such curve, though single readings can be large; an effect the other way counts as inactive or inconclusive.
SMILES,TbPYK inhibitor,Sm TGR block,Cycloheximide cs,LmPK inh,Shiga toxin inh,FBPA Giardia inh
Cc1noc(C)c1S(=O)(=O)N(C)C[C@H]1Oc2c(NC(=O)C3CCCCC3)cccc2C(=O)N([C@H](C)CO)C[C@@H]1C,3.2%,x,x,x,x,x
CC(C)c1cc2cc3ccc(=O)oc3cc2o1,-0.6%,-17.0%,32.9*,1.6%,64.4*,-2.3%
Cc1ccc(/C=N/NC(=O)c2ccc(Br)o2)s1,-1.8%,-2.5%,42.9*,-14.8%,81.7*,-6.9%
O=C(Nc1cccc(NC(=O)c2ccco2)c1)c1ccc2c(c1)OCO2,-5.7%,-13.5%,10.1,-11.9%,22.0,-3.7%
COc1ccc(CN2C[C@@H](CO)O[C@@H](n3cnc4c(N5CCN(c6ccccc6)CC5)ncnc43)C2)cc1,0.1%,x,x,x,x,x
CC1CC1C(=O)OCC(=O)Nc1cc(S(=O)(=O)N2CCCCC2)ccc1Cl (stereo not drawn),-19.8%,x,x,x,x,x
CCOC(=O)c1[nH]c(C)c(C(=O)OCc2ccccc2F)c1C,-0.3%,12.1%,11.7*,0.9%,24.5,-15.0%
O=C(Nc1ccccc1)c1cccc(N2C(=O)C3C4C=CC(C5CC45)C3C2=O)c1 (stereo not drawn),-0.9%,3.5%,2.5,5.3%,7.6,x
COc1ccc2c(Sc3ccccc3)c(C(=O)NCC(C)c3ccccc3)[nH]c2c1 (stereo not drawn),2.9%,-9.9%,x,x,x,x
CCCCCCN(C(=O)CCl)c1ccccc1,4.6%,2.51µM*,12.5,7.5%,9.2,5.3%
COc1ccc(-c2ccccc2)cc1NC(=O)[C@@H]1O[C@H](CO)[C@@H](O)[C@H]1O,3.3%,x,x,x,x,x
CCOC(=O)CNC(=O)CSc1cc(C)nc2ccc(OC)cc12,2.7%,35.1%,28.7*,u,72.5*,2.6%
Cc1ccc(NC(=O)c2cc3ccccc3o2)cc1Cl,1.6%,6.9%,46.9*,-9.9%,110.8*,-18.7%
O=C(c1ccccc1)N(c1ccccc1)c1nccc2ccccc12,-4.8%,x,x,x,x,x
COc1ccc(OC)c(C2CC(c3ccccc3)=NN2C(=S)Nc2ccccc2)c1 (stereo not drawn),2.6%,24.4%,8.4,2.5%,30.7,0.1%
O=C(NCc1ccc2c(c1)OCO2)C(=O)NCC1OCCCN1S(=O)(=O)c1ccc(F)cc1 (stereo not drawn),1.0%,-4.3%,-1.8,-4.1%,12.4,x
Cc1c(Cl)cccc1NC(=O)c1cc(-c2ccccc2O)n[nH]1,2.9%,0.0%,18.4*,1.9%,35.6,-2.0%
CC#CCN1c2ccccc2[C@]23C[C@@H](C(=O)OC)N(S(=O)(=O)c4cccs4)C2=NC(C(=O)OC)=C(C(=O)OC)[C@H]13,x,x,x,2.5%[11.5 µM],x,4.2%[12.9 µM]
O=C(N/N=C/c1ccccc1F)C(=O)N1CCCCCC1,-4.5%,2.7%,24.3*,-0.4%,34.5*,2.0%
O=C(Nc1ccc(F)cc1)c1ccc(C(=O)N2CCOCC2)cc1,-8.1%,-0.2%,x,x,x,x
CC(C)(C)N1C(=O)c2ccc(C(=O)NCc3ccco3)cc2C1=O,-9.2%,25.1µM*,16.2*,5.6%,5.2,2.8%
C#CC[N+](C)(C)CC#Cc1ccc(Cl)cc1,-13.6%,39.8µM*,-5.8,-1.5%,-6.0,4.5%
O=C(NCC(c1cccs1)S(=O)(=O)c1cccs1)c1cccc(F)c1 (stereo not drawn),0.3%,20µM*,x,x,x,x
COc1ccc(NC(=O)CCS(=O)(=O)c2nc(-c3ccc4c(c3)OCO4)cc(C(F)(F)F)n2)cc1,5.5%,79.4µM*,x,x,x,x
C=C(C)CSc1nnc([C@@H](N)Cc2ccccc2)o1,-6.2%,3.7%,17.9*,-5.0%,29.8,-1.2%
COc1ccc(C(=O)CCN2CCN(c3ccccc3F)CC2)cc1,-3.8%,0.794µM*,8.0,-0.5%,3.9,-11.2%
CC#CCN(Cc1ccco1)C(=O)c1ccc(OC2CCN(Cc3ccccn3)CC2)cc1,4.0%,79.4µM*,1.4,-1.4%,-3.9,x
CCN(CC(=O)Nc1ccc(OC)cc1)C(=O)Cc1coc2cc(C)c(C)cc12,-12.3%,-11.9%,x,x,x,x
O=C(Nc1ccc(N2CCN(C(=O)c3ccco3)CC2)cc1)c1ccccc1F,-0.1%,0.3%,22.1*,-0.4%,24.0,24.6%

# Screening results as filed in PubChem.
